This note sets out measurements from publication PMC13541613, “GHT-SELEX demonstrates unexpectedly high intrinsic sequence specificity and complex DNA binding of many human transcription factors”.

Test in all cases: HT-SELEX; 20 mM HEPES pH 7, 140 mM KCl, 5 mM NaCl, 1 mM K2HPO4, 2 mM MgSO4, 100 uM EGTA, ZnSO4, 0.1% Tween20; room temperature, 1 h; high values mean tight binding
Holding throughout (conditions): protein: ivt; tags: eGFP (N-terminal); dsDNA, one strand shown

The target of one test is ZNF721 full-length (Homo sapiens, UniProt Q8TF20-2 1-923). A digest of the protocol: (§1)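 A tagged transcription factor, either full-length or its DNA-binding-domain fragment, was made in HEK293 lysate or cell-free extract, immobilised on beads and incubated with a randomized 40-base DNA library for 1 h at room temperature in HEPES/KCl low-stringency buffer containing Tween20. Washed beads were heat-eluted, and the bound DNA was PCR-amplified over successive cycles and Illumina-sequenced at ~3 million 60 bp reads per sample. The binding signal is the relative k-mer count in selected reads, where a higher value means tighter binding.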

In a further test the target is ZNF721 DBD1 (Homo sapiens, UniProt Q8TF20-2 29-461). In short, it runs like this:
as §1

Another test has as its target ZNF721 DBD2 (Homo sapiens, UniProt Q8TF20-2 395-923). In short, it runs like this:
as §1

ZNF721 full-length, sequence (Q8TF20 other isoform, or with tags, fused parts or gaps): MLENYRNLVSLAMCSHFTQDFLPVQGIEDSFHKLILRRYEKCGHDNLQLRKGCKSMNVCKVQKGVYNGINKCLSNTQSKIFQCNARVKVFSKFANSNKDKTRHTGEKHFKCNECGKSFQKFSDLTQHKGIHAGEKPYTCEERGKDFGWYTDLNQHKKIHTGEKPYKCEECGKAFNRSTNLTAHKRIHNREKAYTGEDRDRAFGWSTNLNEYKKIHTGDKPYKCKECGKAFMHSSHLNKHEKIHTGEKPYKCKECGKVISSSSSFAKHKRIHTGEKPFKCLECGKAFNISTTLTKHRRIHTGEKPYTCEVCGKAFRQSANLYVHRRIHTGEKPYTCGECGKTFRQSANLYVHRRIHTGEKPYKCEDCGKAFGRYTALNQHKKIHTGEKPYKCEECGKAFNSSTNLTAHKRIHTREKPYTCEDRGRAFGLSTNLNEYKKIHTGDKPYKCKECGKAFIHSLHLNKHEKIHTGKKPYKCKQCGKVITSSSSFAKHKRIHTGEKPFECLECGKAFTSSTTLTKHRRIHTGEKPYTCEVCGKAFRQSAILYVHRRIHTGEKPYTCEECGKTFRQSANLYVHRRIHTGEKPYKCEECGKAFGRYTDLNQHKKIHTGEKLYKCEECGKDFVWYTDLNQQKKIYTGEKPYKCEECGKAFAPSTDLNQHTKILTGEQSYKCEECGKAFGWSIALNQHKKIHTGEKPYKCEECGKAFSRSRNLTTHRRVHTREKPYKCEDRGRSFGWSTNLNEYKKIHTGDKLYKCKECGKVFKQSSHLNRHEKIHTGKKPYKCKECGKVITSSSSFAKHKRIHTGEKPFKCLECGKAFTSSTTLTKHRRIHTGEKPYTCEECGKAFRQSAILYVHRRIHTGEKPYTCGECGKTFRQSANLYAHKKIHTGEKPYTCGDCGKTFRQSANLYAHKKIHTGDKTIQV
ZNF721 DBD1, sequence (Q8TF20 17-449): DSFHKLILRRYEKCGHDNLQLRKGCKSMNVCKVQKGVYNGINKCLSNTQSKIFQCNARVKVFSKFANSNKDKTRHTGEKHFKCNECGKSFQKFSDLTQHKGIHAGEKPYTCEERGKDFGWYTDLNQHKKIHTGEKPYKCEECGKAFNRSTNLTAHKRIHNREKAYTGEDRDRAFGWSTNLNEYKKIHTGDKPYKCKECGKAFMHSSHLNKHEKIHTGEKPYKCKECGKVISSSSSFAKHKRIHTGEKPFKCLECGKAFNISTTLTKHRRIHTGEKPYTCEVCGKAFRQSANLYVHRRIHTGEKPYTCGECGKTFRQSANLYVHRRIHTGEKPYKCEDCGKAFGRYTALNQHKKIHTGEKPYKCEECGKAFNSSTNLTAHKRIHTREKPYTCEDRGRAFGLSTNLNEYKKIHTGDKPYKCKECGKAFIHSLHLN
ZNF721 DBD2, sequence (Q8TF20 383-911): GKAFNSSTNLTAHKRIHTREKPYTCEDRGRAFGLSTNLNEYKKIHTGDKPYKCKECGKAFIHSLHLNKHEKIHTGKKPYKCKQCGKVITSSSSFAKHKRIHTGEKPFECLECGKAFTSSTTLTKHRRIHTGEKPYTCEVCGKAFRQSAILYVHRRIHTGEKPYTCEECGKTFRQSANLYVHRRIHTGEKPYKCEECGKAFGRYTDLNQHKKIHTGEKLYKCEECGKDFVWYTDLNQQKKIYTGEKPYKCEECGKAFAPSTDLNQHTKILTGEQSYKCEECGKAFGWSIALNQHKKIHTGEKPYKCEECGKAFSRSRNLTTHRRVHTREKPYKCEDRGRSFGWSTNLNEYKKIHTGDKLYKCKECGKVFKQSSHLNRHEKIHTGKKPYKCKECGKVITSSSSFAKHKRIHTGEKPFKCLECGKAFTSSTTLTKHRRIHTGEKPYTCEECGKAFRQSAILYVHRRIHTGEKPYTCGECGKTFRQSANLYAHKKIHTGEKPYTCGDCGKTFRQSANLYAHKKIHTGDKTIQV

For the sequence AGGGGTGGTG, the values for the binding signal with ZNF721 full-length, in the test with ZNF721 DBD1 and with ZNF721 DBD2 were 0.139 relative 10-mer count, 0.00532 relative 10-mer count and 0.00407 relative 10-mer count, respectively.

In the case of CGCCCGCCCC, the binding signal worked out at 0.126 relative 10-mer count with ZNF721 full-length, 0.00408 relative 10-mer count in the test with ZNF721 DBD1 and 0.00144 relative 10-mer count with ZNF721 DBD2.

Consider CCCTCCCACC, for which the binding signal was determined as 0.265 relative 10-mer count with ZNF721 full-length, 0.0161 relative 10-mer count in the test with ZNF721 DBD1 and 0.00755 relative 10-mer count with ZNF721 DBD2.

For the sequence CAGCGTATCC, the binding signal came out at 0.324 relative 10-mer count with ZNF721 full-length, 0.00174 relative 10-mer count in the test with ZNF721 DBD1 and 0.648 relative 10-mer count with ZNF721 DBD2.

For the sequence CAGCGTACCC, the binding signal is 0.239 relative 10-mer count in the test with ZNF721 full-length, 0.00229 relative 10-mer count with ZNF721 DBD1 and 0.41 relative 10-mer count in the test with ZNF721 DBD2.

On to AAAAAGGCAT, for which the results for the binding signal in the test with ZNF721 full-length, with ZNF721 DBD1 and with ZNF721 DBD2 were 0.188 relative 10-mer count, 0.00266 relative 10-mer count and 0.155 relative 10-mer count, respectively.

Regarding CCCCACGCCC, the binding signal in the test with ZNF721 full-length stood at 0.235 relative 10-mer count; with ZNF721 DBD1 it was 0.00853 relative 10-mer count; in the test with ZNF721 DBD2, 0.00395 relative 10-mer count.

For the sequence CGCCCACCCC, the binding signal with ZNF721 full-length was determined as 0.23 relative 10-mer count; with ZNF721 DBD1, 0.00913 relative 10-mer count; in the test with ZNF721 DBD2, 0.00252 relative 10-mer count.

As to TCCCCACCCA, the binding signal in the test with ZNF721 full-length was 0.122 relative 10-mer count; in the test with ZNF721 DBD1, 0.00495 relative 10-mer count; in the test with ZNF721 DBD2 it was 0.00431 relative 10-mer count.

For AACAGCATGA, the binding signal in the test with ZNF721 full-length stood at 0.198 relative 10-mer count; with ZNF721 DBD1, 0.00188 relative 10-mer count; with ZNF721 DBD2, 0.308 relative 10-mer count.

GCCCACCCCC: the binding signal was determined as 0.215 relative 10-mer count with ZNF721 full-length, 0.00876 relative 10-mer count with ZNF721 DBD1 and 0.00779 relative 10-mer count with ZNF721 DBD2.

For the sequence CCACGCCCCA, the results for the binding signal in the test with ZNF721 full-length, in the test with ZNF721 DBD1 and in the test with ZNF721 DBD2 were 0.109 relative 10-mer count, 0.00422 relative 10-mer count and 0.0024 relative 10-mer count, respectively.

Turning to CCCCCCTGCC, the binding signal was 0.121 relative 10-mer count in the test with ZNF721 full-length, 0.00399 relative 10-mer count with ZNF721 DBD1 and 0.00168 relative 10-mer count with ZNF721 DBD2.

Turning to CCTCGCCCCC, the binding signal turned out to be 0.123 relative 10-mer count with ZNF721 full-length, 0.00592 relative 10-mer count with ZNF721 DBD1 and 0.00144 relative 10-mer count in the test with ZNF721 DBD2.

Consider CCCTCCCCTC, for which the binding signal in the test with ZNF721 full-length was determined as 0.142 relative 10-mer count; in the test with ZNF721 DBD1, 0.00679 relative 10-mer count; with ZNF721 DBD2, 0.0129 relative 10-mer count.

Take GCCCCTCCCC: the binding signal in the test with ZNF721 full-length amounted to 0.144 relative 10-mer count; with ZNF721 DBD1, 0.00596 relative 10-mer count; with ZNF721 DBD2 it was 0.00551 relative 10-mer count.

With GAAAAAAACA, the binding signal in the test with ZNF721 full-length amounted to 0.2 relative 10-mer count; with ZNF721 DBD1, 0.00289 relative 10-mer count; with ZNF721 DBD2, 0.165 relative 10-mer count.

With AGCATCCCCA, the binding signal is 0.136 relative 10-mer count with ZNF721 full-length, 0.0121 relative 10-mer count with ZNF721 DBD1 and 0.0674 relative 10-mer count with ZNF721 DBD2.

For the sequence CCACCCGCCC, the binding signal worked out at 0.235 relative 10-mer count with ZNF721 full-length, 0.00922 relative 10-mer count in the test with ZNF721 DBD1 and 0.00443 relative 10-mer count with ZNF721 DBD2.

In the case of CCCCCAACCC, the binding signal with ZNF721 full-length turned out to be 0.233 relative 10-mer count; in the test with ZNF721 DBD1, 0.00775 relative 10-mer count; in the test with ZNF721 DBD2, 0.00168 relative 10-mer count.

On to CCCTCGCCCC, for which the binding signal turned out to be 0.167 relative 10-mer count in the test with ZNF721 full-length, 0.00702 relative 10-mer count in the test with ZNF721 DBD1 and 0.00336 relative 10-mer count with ZNF721 DBD2.

In the case of GGCGGGGGGA, the binding signal stood at 0.126 relative 10-mer count with ZNF721 full-length, 0.00619 relative 10-mer count with ZNF721 DBD1 and 0.0024 relative 10-mer count in the test with ZNF721 DBD2.

As for CCCTCCTCCC, the binding signal with ZNF721 full-length amounted to 0.179 relative 10-mer count; with ZNF721 DBD1, 0.00927 relative 10-mer count; with ZNF721 DBD2, 0.00479 relative 10-mer count.

For CCCCTCCCCC, the results for the binding signal with ZNF721 full-length, with ZNF721 DBD1 and with ZNF721 DBD2 were 0.337 relative 10-mer count, 0.0145 relative 10-mer count and 0.00443 relative 10-mer count, respectively.

As to CCACCGCCAC, the binding signal with ZNF721 full-length came out at 0.12 relative 10-mer count; in the test with ZNF721 DBD1, 0.00394 relative 10-mer count; with ZNF721 DBD2 it was 0.00599 relative 10-mer count.

For CCACCCCCAC, the binding signal with ZNF721 full-length was 0.326 relative 10-mer count; with ZNF721 DBD1, 0.0121 relative 10-mer count; with ZNF721 DBD2 it was 0.00515 relative 10-mer count.

Consider CCTCCCTCCC, for which the values for the binding signal with ZNF721 full-length, in the test with ZNF721 DBD1 and in the test with ZNF721 DBD2 were 0.179 relative 10-mer count, 0.00931 relative 10-mer count and 0.00479 relative 10-mer count, respectively.

CCCACCCCCA: the results for the binding signal with ZNF721 full-length, with ZNF721 DBD1 and in the test with ZNF721 DBD2 were 0.28 relative 10-mer count, 0.0118 relative 10-mer count and 0.00647 relative 10-mer count, respectively.

Take CGCACCCCCC: the binding signal is 0.118 relative 10-mer count with ZNF721 full-length, 0.00463 relative 10-mer count in the test with ZNF721 DBD1 and 0.00276 relative 10-mer count with ZNF721 DBD2.

As to CCACCACCGC, the binding signal with ZNF721 full-length stood at 0.11 relative 10-mer count; with ZNF721 DBD1, 0.00482 relative 10-mer count; with ZNF721 DBD2, 0.00503 relative 10-mer count.
